{
  "source": "PubChem BioAssay",
  "note": "The source made the active and inactive calls.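 The calls were made as follows: active = normalized viability below 100% at a tested concentration; inactive = the rest.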",
  "data": [
    {"experiment": "ovarian cancer cell viability with rucaparib, profiling panel, oncology-focused library, rucaparib conditional (AID 1508598)", "conditions": "patient-derived ovarian cancer cells, CellTiter-Glo viability, 144 h; at 0.0781 µM; OCI-P5x cells; without rucaparib; stronger effect = lower value", "values": [
      {"smiles": "O=c1[nH]c(=O)n([C@@H]2C[C@H](O)[C@@H](CO)O2)cc1F", "viability": "109% (inactive)"},
      {"smiles": "COc1cccc2c1C(=O)c1c(O)c3c(c(O)c1C2=O)C[C@@](O)(C(C)=O)C[C@H]3O[C@H]1C[C@H](N)[C@H](O)[C@H](C)O1", "viability": "26.5% (active)"},
      {"smiles": "C[C@]12CC[C@H]3c4ccc(O)cc4CC[C@H]3[C@@H]1CC[C@H]2O", "viability": "109% (inactive)"},
      {"smiles": "CC1=C(/C=C/C(C)=C\\C=C\\C(C)=C/C(=O)O)C(C)(C)CCC1", "viability": "97.6% (active)"},
      {"smiles": "CC(C)CC(CC(=O)NO)C(=O)N[C@@H](Cc1ccc2ccccc2c1)C(=O)N[C@@H](C)C(=O)NCCN", "note": "(stereo not given in full)", "viability": "92.6% (active)"},
      {"smiles": "COc1cccc2c1C(=O)c1c(O)c3c(c(O)c1C2=O)C[C@@](O)(C(=O)CO)C[C@H]3O[C@H]1C[C@H](N)[C@@H](O)[C@H](C)O1", "viability": "30.8% (active)"},
      {"smiles": "COc1ccc(C2=N[C@H](c3ccc(Cl)cc3)[C@@H](c3ccc(Cl)cc3)N2C(=O)N2CCNC(=O)C2)c(OC(C)C)c1", "viability": "78.2% (active)"},
      {"smiles": "CO[C@H]1C[C@H]2CC[C@@H](C)[C@@](O)(O2)C(=O)C(=O)N2CCCC[C@H]2C(=O)O[C@H]([C@H](C)C[C@@H]2CC[C@H](OC(=O)C(C)(CO)CO)[C@H](OC)C2)CC(=O)[C@H](C)/C=C(\\C)[C@@H](O)[C@@H](OC)C(=O)[C@H](C)C[C@H](C)/C=C/C=C/C=C/1C", "viability": "56.6% (active)"},
      {"smiles": "O=C(O)c1cc(I)ccc1NC(=O)[C@H](Cc1ccccc1)NCc1ccccc1", "viability": "92.4% (active)"},
      {"smiles": "Nc1ncn([C@@H]2O[C@H](CO)[C@@H](O)[C@@H]2O)c(=O)n1", "viability": "122% (inactive)"}
    ]}
  ]
}
